CRFR2-BP ag: agonists of CRF-BP/CRF-R2 complex, primary screen, cell-based, HEK293, calcium dye fluorescence, uHTS; CRF-binding protein / CRF receptor 2 complex (human); activation, % at 13.2 µM; 350,000 tested, 0.46% active; calcium dye fluorescence (FLIPR); percent of saturating CRF peptide response;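 active = activation of at least 50%, plus an integration ratio under a set limit after plate pattern correction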;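 note: plate controls were neutral control wells without compound for no effect and CRF at EC100 for full effect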
IDE cell inh: human IDE inhibitors in live cells, primary screen, fluorescence polarization, HEK cells, FAbetaB substrate | FAbetaB cleavage | inhibition, % at 5.59 µM | Insulin-degrading enzyme (Homo sapiens), P14735 | AID 434962, 2010 | 320,000 tested, 0.41% active;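 active = percent inhibition above the average of all tested compounds plus 3 SD, set per screening campaign, cut at about 16% in these data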;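 note: IDE supplied by intact live HEK cells; FP after avidin binding of uncleaved biotin substrate so inhibition keeps polarization high; 0% = DMSO wells and 100% = 60 µM reference IDE inhibitor Ii1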
Target sequence (P14735 whole entry, looked up): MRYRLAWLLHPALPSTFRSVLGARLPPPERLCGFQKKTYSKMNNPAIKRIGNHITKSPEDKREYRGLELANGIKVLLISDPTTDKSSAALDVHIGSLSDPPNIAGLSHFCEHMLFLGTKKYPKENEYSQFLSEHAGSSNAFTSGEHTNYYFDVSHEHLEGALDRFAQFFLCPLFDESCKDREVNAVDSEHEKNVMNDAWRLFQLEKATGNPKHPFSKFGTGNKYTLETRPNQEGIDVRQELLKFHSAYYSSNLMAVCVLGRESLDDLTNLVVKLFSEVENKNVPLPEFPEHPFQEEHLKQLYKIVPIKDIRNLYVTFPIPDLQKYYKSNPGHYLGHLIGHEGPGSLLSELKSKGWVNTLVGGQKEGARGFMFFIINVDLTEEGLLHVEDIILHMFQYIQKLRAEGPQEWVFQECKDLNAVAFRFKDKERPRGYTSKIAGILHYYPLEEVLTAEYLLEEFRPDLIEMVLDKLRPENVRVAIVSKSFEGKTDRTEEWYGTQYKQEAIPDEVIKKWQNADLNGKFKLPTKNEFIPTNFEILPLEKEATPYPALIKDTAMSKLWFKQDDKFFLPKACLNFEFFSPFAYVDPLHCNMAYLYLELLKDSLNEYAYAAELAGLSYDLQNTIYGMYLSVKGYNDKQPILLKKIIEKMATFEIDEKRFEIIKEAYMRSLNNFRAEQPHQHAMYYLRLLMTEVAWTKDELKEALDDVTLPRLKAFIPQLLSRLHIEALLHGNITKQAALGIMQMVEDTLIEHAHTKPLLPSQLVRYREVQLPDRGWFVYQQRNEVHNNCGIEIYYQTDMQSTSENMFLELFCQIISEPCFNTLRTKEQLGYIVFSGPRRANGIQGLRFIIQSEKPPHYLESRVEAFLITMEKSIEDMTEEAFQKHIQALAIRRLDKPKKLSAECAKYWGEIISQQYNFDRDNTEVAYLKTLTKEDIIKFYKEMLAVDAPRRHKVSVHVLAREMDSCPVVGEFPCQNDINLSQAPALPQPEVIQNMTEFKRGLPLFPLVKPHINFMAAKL
cardiac RTF act: cardiac RTF calcium sensitivity activators, primary screen, biochemical, IANBD-TnC fluorescence, EC20 calcium; Troponin I, cardiac muscle (Homo sapiens) + Troponin T, cardiac muscle (Homo sapiens) + …; activation, % at 7.2 µM; AID 493008, 2010; IANBD-labeled TnC RTF fluorescence at EC20 calcium; 0% EC20 calcium, 100% full calcium; 340,000 tested, 0.24% active;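 active = activation above the mean over all tested compounds plus 3 SD, cut at about 30% in these data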;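 note: rise in fluorescence read as greater calcium sensitivity of cardiac thin filaments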
TPT1 inh: Candida albicans TPT1 enzyme inhibitors, primary screen, biochemical, fluorescence polarization. recombinant caTPT1, FP RNA substrate dephosphorylation. inhibition, % at 5 µM. 300,000 tested, 0.81% active. AID 1962, 2009;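 active = inhibition above the mean of all tested compounds plus 3 SD, set per screening campaign, cut at about 24% in these data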;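 note: plate controls were DMSO alone for no effect and ferristatin control at 100 nM for full effect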
IDE cell activ: human IDE activators in live cells, primary screen, fluorescence polarization, HEK cells, FAbeta-B substrate | Insulin-degrading enzyme (Homo sapiens), P14735 | FAbeta-B cleavage; 0% vehicle, 100% cell-free pure enzyme wells | activation, % at 5.96 µM | 340,000 tested, 0.073% active | AID 493087, 2011;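 active = activation above the mean of all tested compounds plus 3 SD, set per screening campaign, cut at about 17% in these data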
RTF Ca sens inh: cardiac RTF calcium sensitivity inhibitors, primary screen, biochemical, IANBD-TnC fluorescence, EC70 calcium. inhibition, % at 7.15 µM. 340,000 tested, 0.12% active. IANBD-labeled cardiac RTF, Ca2+ fluorescence. Troponin I, cardiac muscle (Homo sapiens) + Troponin T, cardiac muscle (Homo sapiens) + …;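 active = inhibition above the mean inhibition of all tested compounds plus 3 SD, cut at about 17% in these data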;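 note: assay run at fixed EC70 calcium of 1.6 mM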
An asterisk follows results filed as active; . = no result given. An excerpt weighted towards active compounds, which were near 1.5% of everything screened.

SMILES | CRFR2-BP ag | IDE cell inh | cardiac RTF act | TPT1 inh | IDE cell activ | RTF Ca sens inh
CN1C(=O)/C(=C/c2ccc(O)c([N+](=O)[O-])c2)NC1=S | -2.4 | 0.8 | 1.8 | -1.1 | 9.5 | -4.5
CN(N=Nc1ccc([N+](=O)[O-])cc1)c1ccccc1 | 83.7* | -1.7 | 511.4* | -1.4 | 3.4 | -7.6
Fc1ccc(C2=CC(c3ccc(Br)o3)n3ncnc3N2)cc1 (stereo not given) | 192.4* | 91.8* | 172.0* | -68.6 | -67.1 | -196.9
Cc1ccc2[nH]c(C(=O)N/N=C/c3ccccc3C(=O)O)c(-c3ccccc3)c2c1 | 72.2* | -2.1 | -5.9 | 0.4 | 7.6 | -0.2
C/C(CC(=O)Nc1ccc(N(C)C)cc1)=N\NC(=O)c1ccncc1 | 2.0 | 1.0 | 2.5 | -3.1 | 18.4* | -9.8
OCCCc1nc2n(n1)C(c1cccs1)C=C(c1ccc(Br)cc1)N2 (stereo not given) | . | 135.3* | . | -58.0 | . | .
CCOC(=O)CC(=O)c1sc2c(c1N)c(=O)[nH]c(=O)n2-c1ccc(OC)cc1 | -2.7 | 2.5 | -0.6 | 1.4 | 2.4 | -0.1
CCCCn1nc2cc(C(=O)NCCCCc3ccccc3)ccc2c1OCC | 0.6 | 7.7 | 6.9 | -3.5 | 20.6* | -7.9
Cc1cc(OCC(=O)NNC(=S)NC(=O)c2cccs2)ccc1Cl | 44.9 | . | 3.0 | . | 5.8 | 0.3
CC(C)(Oc1ccc(Cl)cc1)C(=O)NNC(=O)c1ccc(Br)o1 | -0.2 | . | -2.0 | . | -1.0 | -4.2
O=C1NC(=S)S/C1=C\c1cc(Cl)cc(Cl)c1O | 83.2* | . | 2.8 | . | -135.7 | -9.3
COc1cc(/C=C(\C#N)c2nc3ccccc3[nH]2)cc(Br)c1OCc1ccccc1 | 3.0 | -0.4 | -6.6 | 4.2 | 0.0 | 8.9
O=C(c1ccc(Cl)cc1)N1CCN(C(=O)C2CCCCC2)CC1 | 1.0 | 3.5 | 1.4 | -0.6 | 3.3 | -4.0
O=c1c2[nH]c3ccccc3c2ncn1CCCn1ccnc1 | -1.6 | 3.3 | 0.6 | -3.5 | -3.5 | -4.1
N#C/C(=C\c1ccc(Sc2nc3ccccc3[nH]2)o1)c1ccccc1 | -1.0 | 2.1 | 1.1 | 3.0 | -0.2 | -1.3
CCNC(=S)Nc1ccc(N2CCCCC2)cc1 | -0.9 | -3.1 | -1.6 | 3.9 | 4.0 | -2.5
O=Cc1ccccc1-n1cccn1 | -0.9 | 2.2 | -2.1 | -1.1 | 2.5 | -3.9
Cc1cccc(S(=O)(=O)C(C#N)c2nc3ccccc3nc2N2CCCC2)c1 (stereo not given) | 64.0* | 1.8 | 6.1 | -1.0 | 2.0 | -12.8
CCOC(=O)C1CCCN(C(=O)C2c3ccccc3Oc3ccccc32)C1 (stereo not given) | 2.6 | -3.3 | 92.8* | -92.5 | 0.5 | -109.3
COc1ccccc1NC(=O)c1sc2nc(Cc3ccccc3)cc(C(F)(F)F)c2c1N | 58.1* | 0.3 | 7.1 | 4.5 | 3.0 | -2.5
NNC(=O)c1ccc(COc2ccc3c(c2)CCC3)o1 | 0.9 | 0.8 | -2.3 | 1.7 | -0.7 | 1.6
Cc1ccc(C(=O)/C=C/c2c[nH]c3ccccc23)cc1 | 4.6 | -1.2 | 0.6 | 14.7 | -5.1 | -4.7
Cc1c(C(=O)N(CCC#N)c2ccccc2)sc2nc3n(c(=O)c12)CCCC3 | -0.1 | 8.2 | -5.5 | -1.0 | 4.3 | -1.0
CCCN1CC=C2C(C#N)=C(N)C(C#N)(C#N)C(c3cccc(OC)c3OC)C2C1 (stereo not given) | 47.6 | 6.1 | 52.5* | -27.1 | 1.3 | -56.8
COP(=O)(OC)c1nc(-c2ccc([N+](=O)[O-])cc2)oc1N1CCCCC1 | 54.3* | 0.6 | -4.0 | 15.6 | -1.6 | -5.7
SMILES | CRFR2-BP ag | IDE cell inh | cardiac RTF act | TPT1 inh | IDE cell activ | RTF Ca sens inh
O=C(Nc1nnc(-c2cccs2)o1)c1cccc(C(F)(F)F)c1 | 80.9* | 2.8 | 2.6 | 1.6 | 8.3 | -5.0
CCc1ccc(N=C2NC(=O)/C(=C/c3cc(OC)c(OC)c(OC)c3)S2)cc1 | -0.1 | 5.1 | -2.1 | -1.9 | 5.6 | 0.8
COc1ccc(NC(=O)C2CCCN2S(=O)(=O)c2cccc3cccnc23)cc1OC (stereo not given) | 0.0 | -4.6 | -5.4 | -1.5 | -0.9 | -1.9
Cc1cc(Oc2ccc(C#N)cc2)nc(N2CCOCC2)n1 | -3.6 | 3.1 | -1.7 | -3.4 | 27.9* | -5.3
COc1ccc(CCNC(=O)COc2cc(O)c3c(c2)OC(C)(C)CC3=O)cc1OC | -0.1 | -4.5 | -0.3 | -5.6 | 0.9 | -6.2
COc1cccc(Oc2ccc(C(F)(F)F)cc2NC(=O)CN2C(=O)NC3(CCCC3)C2=O)c1 | 0.4 | -3.2 | -6.0 | . | 7.4 | -1.6
CCOC(=O)c1ccc(NC(=O)c2cccc3c2C(=O)N(CC2CCCO2)C3)cc1 (stereo not given) | 81.9* | 4.0 | -1.2 | 0.9 | -0.2 | -5.2
CCN(CC)c1ccc(/C=C2\SC(N)=NC2=O)cc1 | 26.8 | . | 33.1* | . | -32.0 | -45.5
CC(=O)C1=C(O)C(=O)N(c2cc(C(C)(C)C)on2)C1c1ccc(Br)cc1 (stereo not given) | 0.5 | -4.1 | -3.0 | -2.6 | 1.6 | -12.5
CCC1Nc2ncnc(N3CCN(c4ccccn4)CC3)c2N(Cc2ccc(Cl)cc2)C1=O (stereo not given) | -2.7 | -1.7 | -2.4 | 0.8 | 1.8 | -3.5
CCN(CC(=O)Nc1ccc(NC(C)=O)cc1)C(=O)c1cc(CN2C(=O)c3ccccc3C2=O)ccc1OC | -0.1 | 3.6 | -2.0 | -2.5 | 17.9* | -5.3
COc1ccccc1N1C(=O)C(Cl)=C(Nc2ccccc2O)C1=O | 84.0* | . | 3.2 | . | -5.3 | -12.3
Cn1cc(/C=C2\SC(=S)N(NC(=O)c3cccc(Cl)c3)C2=O)c2ccccc21 | 36.2 | . | 45.0* | . | -20.6 | -34.4
CC1(C)C[C@H](O)[C@@]23C[C@@H](OC2=O)[C@]2(C)C(=CCC4[C@@]5(C)CC[C@H](O)C(C)(C)C5CC[C@]42C)[C@@H]3C1 (stereo not given in full) | 73.5* | -1.9 | . | -0.5 | . | .

Compound activity (PubChem)
